From PubChem BioAssay (NCATS)
Values joined by “and” are separate entries in the source; they are usually repeats but may differ in a detail not shown here. Equal values may be shown once. Results filed as inconclusive are left out. Active and inactive are the calls of the source. The call rests on the fitted dose curve; in most records, active means well fitted curve in the direction sought with a large enough effect; inconclusive means small, poorly fitted or top-dose-only effect, or another doubt; inactive means no such curve, though single readings can be large; an effect the other way counts as inactive or inconclusive.

Tests used:
[1] = target: Cellular tumor antigen p53 (Homo sapiens) (UniProt P04637); test: Primary qHTS for small molecule compounds that upregulate eGFP-tagged delta133p53alpha (in N-terminal) cells. (AID 2060322); conditions: NCI-H358 eGFP-delta133p53alpha fluorescence, 24 h; activation: active compounds read high;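 further: cells pre-induced with doxycycline then dosed without doxycycline; series mostly up to about 56 µM; 0% = DMSO vehicle and 100% = reference activator; nearly all actives have a fitted effect of over 75% in size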
Chain of Cellular tumor antigen p53 (Homo sapiens) (P04637 whole entry, looked up): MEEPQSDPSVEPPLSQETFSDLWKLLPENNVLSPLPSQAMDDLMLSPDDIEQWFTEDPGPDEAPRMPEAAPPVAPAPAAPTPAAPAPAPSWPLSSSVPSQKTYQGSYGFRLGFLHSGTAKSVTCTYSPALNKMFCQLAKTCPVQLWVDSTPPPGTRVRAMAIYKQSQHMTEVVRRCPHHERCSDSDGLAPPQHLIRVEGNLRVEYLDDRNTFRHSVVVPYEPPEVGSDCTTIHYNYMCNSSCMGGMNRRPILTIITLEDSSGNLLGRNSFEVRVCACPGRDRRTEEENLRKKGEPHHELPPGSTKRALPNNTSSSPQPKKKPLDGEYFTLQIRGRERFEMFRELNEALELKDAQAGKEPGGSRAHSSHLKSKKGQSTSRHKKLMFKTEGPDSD
Procedure, shortened: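 NCI-H358 cells pre-induced 24 h with 10 ng/ml doxycycline for eGFP-delta133p53alpha, plated dox-free and exposed 24 h at 37C to titrated compounds. Fixed, Hoechst-stained; gated GFP peak intensity by laser scanning cytometry, normalized to DMSO (0%) and 57.5 uM 5-azacytidine (100%).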

[2] = target: Aldehyde dehydrogenase, mitochondrial (Homo sapiens) (UniProt P05091); test: qHTS for Inhibitors of the Aldehyde Dehydrogenase Family (ALDH2) Primary screen (AID 2061308);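 further: plate controls were vehicle for no effect and reference inhibitor for full effect; nearly all actives have a fitted effect of over 55% in size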
[3] = target: Retinaldehyde dehydrogenase 3 (Homo sapiens) (UniProt P47895); test: qHTS for Inhibitors of the Aldehyde Dehydrogenase Family (ALDH1A3) Validation screen (AID 2061312); further: on the % scale 0 is the no-effect control and ±100 the full control effect; nearly all actives have a fitted effect of over 45% in size
[4] = target: Retinaldehyde dehydrogenase 3 (Homo sapiens) (UniProt P47895); test: qHTS for Inhibitors of the Aldehyde Dehydrogenase Family (ALDH1A3) Primary screen (AID 2061315);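 further: plate controls were DMSO vehicle for no effect and reference inhibitor for full effect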

C[C@@H](NC(=O)[C@H](O)c1cc(F)cc(F)c1)C(=O)N[C@@H]1C(=O)N(C)c2ccccc2-c2ccccc21
inactive: activation [1] -6.21% | Potency [2] | Potency [3] | Potency [4]

O=C(Nc1ccc(CN2CCOCC2)cc1)c1ccc(-c2cccc(Cl)c2)o1
inactive: activation [1] -8.59% | Potency [2] | Potency [3] | Potency [4]

O=C(COc1ccc(C(=O)c2ccccc2)cc1)NC1CCN(Cc2ccccc2)CC1
inactive: activation [1] -6.68% | Potency [2] | Potency [3] | Potency [4]

CCOc1ccc(CCNC(=O)c2cc3sc(Cl)cc3n2C)cc1OCC
inactive: activation [1] -10.5% | Potency [2] | Potency [3] | Potency [4]

Cc1ccc(C)c(OCCn2cc(C(=O)O)c3ccccc32)c1
inactive: activation [1] 7.16% | Potency [2] | Potency [3] | Potency [4]

NS(=O)(=O)c1ccc(N2N=C(c3ccccc3)CC2c2ccccc2)cc1 (stereo unspecified)
inactive: activation [1] -18.6% | Potency [2] | Potency [3] | Potency [4]

COc1ccccc1CN[C@H]1CCCN[C@H]1c1ccccc1
inactive: activation [1] -3.82% | Potency [2] | Potency [3] | Potency [4]

NS(=O)(=O)c1ccc(N2CCN(CC[C@@H]3OCCc4ccccc43)CC2)cc1
inactive: activation [1] 16.7% | Potency [2] | Potency [3] | Potency [4]

O=C(c1cc2c(cc1F)OC(c1ccc(F)cc1)(c1ccc(Cl)cc1Cl)O2)N1CCOCC1 (stereo unspecified)
inactive: activation [1] -4.3% | Potency [2] | Potency [3] | Potency [4]

Cc1cc(-c2nc(-c3ccc(OC(F)(F)F)cc3)no2)nn1Cc1ccnc(N2CCN(C3CC3)CC2)c1
inactive: activation [1] -0.955% | Potency [2] | Potency [3] | Potency [4]

O=C(Nc1cccc(C(F)(F)F)c1)Nc1ccc(Br)cc1-c1nn[nH]n1
inactive: activation [1] -5.73% | Potency [2] | Potency [3] | Potency [4]

O=C(NCC1CCN(Cc2cccc(Cl)c2)CC1)[C@@H]1CCCN(c2ncnc3c2nc2n3CCCC2)C1
inactive: activation [1] 0% | Potency [2] | Potency [3] | Potency [4]

COc1cc(Br)c(S(=O)(=O)Nc2ccc(C(F)(F)F)c(O[C@@H]3CCN(C)C3)c2)cc1OC
inactive: activation [1] 12.4% | Potency [2] | Potency [3] | Potency [4]

CON(C)C(=O)[C@H](O)[C@H](Cc1ccccc1)NC(=O)c1cc2cc(Cl)ccc2[nH]1
inactive: activation [1] -8.59% | Potency [2] | Potency [3] | Potency [4]

On1ncc(C2CCNCC2)c1-c1cccc(-c2ccccc2)c1
inactive: activation [1] -8.11% | Potency [2] | Potency [3] | Potency [4]

c1ccc(Nc2nc3c(s2)CCCc2[nH]ncc2-3)nc1
inactive: activation [1] 8.59% | Potency [2] | Potency [3] | Potency [4]

CNC(=O)COC(=O)NCCC1CCN(c2cccc(C)n2)CC1
inactive: activation [1] 6.21% | Potency [2] | Potency [3] | Potency [4]

O=C(NC/C=C/CN1CCN(c2cccc(Cl)c2Cl)CC1)c1ccc(-c2ccccn2)cc1
inactive: activation [1] 6.68% | Potency [2] | Potency [3] | Potency [4]

O=c1[nH]cnc2c1ncn2[C@@H]1O[C@H](CO)[C@@H](O)[C@H]1O
inactive: activation [1] -11.7% and 6.21% | Potency [2] | Potency [3] | Potency [4]

C=C(F)c1sc(CNCCCNc2cc(=O)c3ccccc3[nH]2)c(C)c1Br
inactive: activation [1] 18.1% | Potency [2] | Potency [3] | Potency [4]

Cc1cc(CN)cc(C)c1NC(=O)c1ccc(-c2cc(Cl)ccc2Cl)o1
inactive: activation [1] 6.68% | Potency [2] | Potency [3] | Potency [4]

CNC(=O)c1ccc2c(c1)CCO[C@H]2CCN1CCN(c2ccc(C(N)=O)cc2)CC1
inactive: activation [1] 8.11% | Potency [2] | Potency [3] | Potency [4]

CCCC(N[C@@H](C)C(=O)N1[C@H](C(=O)O)C[C@@H]2CCCC[C@@H]21)C(=O)OCC (stereo partly specified)
inactive: activation [1] 2.39% | Potency [2] | Potency [3] | Potency [4]

COC(=O)N1CCC(n2ncc3c(N4CCOCC4)nc(-c4ccc(NC(=O)NC5CC5)cc4)nc32)CC1
inactive: activation [1] 12.4% | Potency [2] | Potency [3] | Potency [4]

OC(CC1c2ccccc2-c2cncn21)C1CCCCC1 (stereo unspecified)
inactive: activation [1] -7.16% | Potency [2] | Potency [3] | Potency [4]

NC(=O)c1cccc2[nH]c(-c3ccc(C4CCCN4)cc3F)nc12 (stereo unspecified)
inactive: activation [1] 0% | Potency [2] | Potency [3] | Potency [4]

FC(F)(F)Oc1ccc(-c2ccc3nnc(C(F)(F)F)n3c2)cc1
inactive: activation [1] -3.34% | Potency [2] | Potency [3] | Potency [4]

Cc1cccc(C)c1OCc1cc(C(=O)N2CCC(c3ccncc3)CC2)no1
inactive: activation [1] 0.955% | Potency [2] | Potency [3] | Potency [4]

CN(C)CCOc1cc(NS(=O)(=O)c2c(Cl)cc(C(F)(F)F)cc2Cl)ccc1Cl
inactive: activation [1] 0.477% | Potency [2] | Potency [3] | Potency [4]
